Reference: the supplement of paper PMC6522484
± gives the standard deviation of the averaged measurements.

Legend:
[1] = tested on: DLD1; experiment: cell viability (CellTiter-Glo) relative to plate median (fraction of plate median); higher = more viable cells; details: 5 µM; treatment time 24 h; reporter: 7TFP
Summary of the method: (§1)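 Colorectal cancer lines with stably integrated lentiviral TCF/Wnt firefly luciferase reporters received library compounds at a final 5 µM, 24 h after seeding into 384-well plates, for a 24 h exposure. Reported figures are plate-median-normalised firefly luciferase or CellTiterGlo luminescence per well. They average two independent replicates.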

[2] = tested on: HCT116; experiment: as above; details: 5 µM; treatment time 24 h; reporter: TCF4/Wnt
Summary of the method: as §1

[3] = tested on: SW480; experiment: as above; details: 5 µM; treatment time 24 h; reporter: 7TFP
Summary of the method: as §1

[4] = tested on: DLD1; experiment: TCF/Wnt firefly luciferase reporter signal relative to plate median (fraction of plate median); higher = higher Wnt reporter signal; details: 5 µM; treatment time 24 h; reporter: 7TFP
Summary of the method: as §1

[5] = tested on: SW480; experiment: as above; details: 5 µM; treatment time 24 h; reporter: 7TFP
Summary of the method: as §1

Row | SMILES | cell viability [1] | cell viability [2] | cell viability [3] | TCF/Wnt firefly luciferase reporter signal [4] | TCF/Wnt firefly luciferase reporter signal [5]
1 | C[n+]1cc2c3c(ccc2c2ccc4cc5c(cc4c21)OCO5)OCO3 | 1.02 ± 0.021 | 1.08 ± 0.12 | 0.99 ± 0.043 | 1 ± 0.081 | 0.981 ± 0.011
2 | CC(NCCc1ccc(O)cc1)C(O)c1ccc(O)cc1 (stereo not given) | 0.914 ± 0.1 | 0.929 ± 0.1 | 0.933 ± 0.056 | 0.981 ± 0.07 | 0.913 ± 0.027
3 | N/C(=N\C(=O)c1nc(Cl)c(N)nc1N)NCc1ccccc1 | 0.986 ± 0.035 | 0.969 ± 0.17 | 0.998 ± 0.031 | 1.07 ± 0.16 | 1.04 ± 0.066
4 | CCOC(=O)C1=C[C@]2(CC)CCCN3CCc4c(n1c1ccccc41)[C@@H]32 | 0.916 ± 0.016 | 1.01 ± 0.088 | 0.995 ± 0.0071 | 1.02 ± 0.067 | 0.782 ± 0.079
5 | O=C(O)/C=C/C=C/c1ccccc1 | 0.976 ± 0.16 | 0.9625 ± 0.0092 | 0.98 ± 0.0057 | 0.906 ± 0.028 | 0.729 ± 0.071
6 | C=CC1=C(C(=O)O)N2C(=O)[C@@H](NC(=O)/C(=N\O)c3csc(N)n3)[C@H]2SC1 | 0.911 ± 0.11 | 1.04 ± 0.1 | 0.963 ± 0.025 | 0.941 ± 0.052 | 0.969 ± 0.072
7 | Cc1cc(=O)[nH]c(=S)[nH]1 | 1.07 ± 0.05 | 1.01 ± 0.072 | 0.979 ± 0.018 | 1.07 ± 0.071 | 0.9835 ± 0.0064
8 | CC(=O)O[C@H]1CC[C@@]2(C)[C@@H](CC[C@@H]3[C@@H]2CC(=O)[C@]2(C)[C@@H]4[C@H](C[C@@H]32)O[C@]2(CC[C@@H](C)CO2)[C@H]4C)C1 | 0.907 ± 0.018 | 0.934 ± 0.047 | 0.9615 ± 0.0035 | 0.858 ± 0.038 | 0.995 ± 0.16
9 | O=C(NCO)c1cccnc1 | 0.952 ± 0.027 | 0.921 ± 0.022 | 1.04 ± 0.028 | 1.02 ± 0.13 | 0.959 ± 0.013
10 | CC(=O)O[C@@H]1CC2C(C)(CC[C@H](O)C2(C)C)C2CC[C@]3(C)C(=CC(=O)O[C@H]3c3ccoc3)C21C (stereo partly drawn) [3beta-HYDROXYDEOXODIHYDRODEOXYGEDUNIN] | 1 ± 0.028 | 0.963 ± 0.081 | 1.02 ± 0.028 | 1.15 ± 0.12 | 1.12 ± 0.014
11 | C[C@H](CCC(=O)O)[C@H]1CC[C@H]2[C@@H]3CC[C@@H]4C[C@H](O)CC[C@]4(C)[C@H]3CC[C@]12C | 1.11 ± 0.11 | 1.17 ± 0.15 | 1.04 ± 0.028 | 1.21 ± 0.11 | 1.16 ± 0.014
12 | Nc1ccc(C(=O)NCC(=O)O)cc1 | 0.988 ± 0.059 | 0.962 ± 0.069 | 0.98 ± 0.057 | 0.998 ± 0.088 | 0.984 ± 0.12
13 | C=C[C@]1(C)C=C2C(=O)[C@@]3(O)OC(=O)[C@@]4(CCCC(C)(C)[C@H]34)[C@@]2(O)CC1 [Sphaeropsidin A] | 0.898 ± 0.16 | 0.973 ± 0.067 | 0.952 ± 0.015 | 0.938 ± 0.086 | 1.05 ± 0.19
14 | Cc1cc(O)c2c3c(ccc2c1)C(=O)c1c(O)cccc1C3=O [Tetrangulol] | 1.02 ± 0.065 | 0.985 ± 0.018 | 0.972 ± 0.015 | 0.978 ± 0.023 | 0.974 ± 0.035
15 | CCCCc1oc2ccccc2c1C(=O)c1cc(I)c(OCCN(CC)CC)c(I)c1 | 1.02 ± 0.089 | 1.02 ± 0.036 | 0.964 ± 0.019 | 1.02 ± 0.029 | 1.04 ± 0.1
16 | CC[C@@H](C(=O)[C@@H](C)[C@@H](O)[C@H](C)CCc1ccc(C)c(O)c1C(=O)O)[C@H]1O[C@](CC)([C@H]2CC[C@](O)(CC)[C@H](C)O2)C[C@@H]1C | 0.985 ± 0.013 | 1.03 ± 0.098 | 1.02 ± 0.014 | 1.23 ± 0.099 | 1.03 ± 0.12
17 | CCC/C=C1\OC(=O)C2=C1CCC=C2 | 0.992 ± 0.083 | 0.973 ± 0.0028 | 0.9545 ± 0.00071 | 0.948 ± 0.1 | 0.967 ± 0.061
18 | COC(=O)C[C@H]1C(C)(C)[C@@H](O)[C@@H]2CC3=C4C=C(OC)O[C@@H](c5ccoc5)[C@]4(C)CCC3[C@@]1(C)C2=O (stereo partly drawn) [3-DEOXO-3beta-HYDROXYMEXICANOLIDE 16-ENOL ETHER] | 0.931 ± 0.11 | 0.91 ± 0.036 | 0.919 ± 0.018 | 0.946 ± 0.07 | 0.921 ± 0.064
19 | C[C@H]1C[C@@H]2[C@H]([C@@H](O)C[C@@]3(C)[C@H]2CC[C@]3(O)C(=O)COC(=O)CCC(=O)O)[C@@]2(C)C=CC(=O)C=C12 | 0.918 ± 0.13 | 1.01 ± 0.018 | 0.921 ± 0.012 | 0.964 ± 0.044 | 0.997 ± 0.061
20 | CCC(=O)O[C@H]1[C@H](O[C@@H]2[C@@H](C)[C@H](O[C@H]3C[C@@](C)(OC)[C@@H](O)[C@H](C)O3)[C@@H](C)C(=O)O[C@H](CC)[C@@](C)(O)[C@H](O)[C@@H](C)C(=O)[C@H](C)C[C@@]2(C)O)O[C@H](C)C[C@@H]1N(C)C | 0.989 ± 0.058 | 0.93 ± 0.011 | 1.01 ± 0.016 | 0.9955 ± 0.0064 | 1.11 ± 0.014
21 | CC1=C(C(=O)O)N2C(=O)[C@@H](NC(=O)[C@H](N)C3=CCC=CC3)[C@H]2SC1 | 0.978 ± 0.073 | 0.958 ± 0.018 | 0.948 ± 0.021 | 1.01 ± 0.09 | 1.02 ± 0.021
22 | Cc1nnc(SCC2=C(C(=O)O)N3C(=O)[C@@H](NC(=O)Cn4cnnn4)[C@H]3SC2)s1 | 0.941 ± 0.035 | 0.941 ± 0.011 | 0.962 ± 0.044 | 0.942 ± 0.15 | 0.834 ± 0.16
23 | CCN1CCN(c2cc3c(cc2F)c(=O)c(C(=O)O)cn3C2CC2)CC1 | 1.01 ± 0.05 | 0.907 ± 0.038 | 0.921 ± 0.03 | 1.05 ± 0.074 | 0.9395 ± 0.005
24 | O=C(CC(=O)c1ccccc1)c1ccccc1 | 0.972 ± 0.069 | 0.82 ± 0.026 | 1.03 | 1.15 ± 0.021 | 1.17 ± 0.057
25 | COc1cc2ccc(=O)oc2cc1O | 1.09 ± 0.064 | 1.09 | 1.12 ± 0.085 | 0.999 ± 0.059 | 0.892 ± 0.12
26 | CC1(C)C(=O)C=C[C@]2(C)[C@H]3CC[C@@]4(C)[C@H](c5ccoc5)OC(=O)[C@H]5O[C@]54[C@]3(C)C(=O)C[C@@H]12 | 1.02 | 0.974 ± 0.023 | 0.97 ± 0.033 | 0.871 ± 0.093 | 0.978 ± 0.025
